# In the library only some 11% were active in any assay of this set; here they are far more common.
# HEK cytotox: kills HEK 293 cells; HEK 293 viability, ATP luminescence (CellTiter-Glo), 48-72 h; Potency, µM (top dose mostly 115 µM), without a hit: at the top dose activity change, negative = cytotoxicity, actives largely listed as inhibitors; hit rate 6.6% among 94,000; note: % is set by controls: 0 for no effect and ±100 for the full control effect; nearly all actives have a fitted effect of over 60% in size
#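 Cells seeded first (HEK 293, 250 cells/well), then compound added by pintool. Incubation ran 48 or 72 hr at 37 degree Celsius. CellTiter-Glo was added and luminescence imaged after 10 min at room temperature.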
# FLuc inh: blocks purified firefly luciferase enzyme activity; P08659; purified P. pyralis luciferase, luminescence, biochemical; Potency, µM (top dose mostly 115 µM), most hits filed as inhibitors; hit rate 2.5% among 76,000; AID 1347043; note: % is set by controls: 0 for no effect and ±100 for the full control effect; nearly all actives have a fitted effect of over 65% in size
# Target sequence (P08659 whole entry, looked up): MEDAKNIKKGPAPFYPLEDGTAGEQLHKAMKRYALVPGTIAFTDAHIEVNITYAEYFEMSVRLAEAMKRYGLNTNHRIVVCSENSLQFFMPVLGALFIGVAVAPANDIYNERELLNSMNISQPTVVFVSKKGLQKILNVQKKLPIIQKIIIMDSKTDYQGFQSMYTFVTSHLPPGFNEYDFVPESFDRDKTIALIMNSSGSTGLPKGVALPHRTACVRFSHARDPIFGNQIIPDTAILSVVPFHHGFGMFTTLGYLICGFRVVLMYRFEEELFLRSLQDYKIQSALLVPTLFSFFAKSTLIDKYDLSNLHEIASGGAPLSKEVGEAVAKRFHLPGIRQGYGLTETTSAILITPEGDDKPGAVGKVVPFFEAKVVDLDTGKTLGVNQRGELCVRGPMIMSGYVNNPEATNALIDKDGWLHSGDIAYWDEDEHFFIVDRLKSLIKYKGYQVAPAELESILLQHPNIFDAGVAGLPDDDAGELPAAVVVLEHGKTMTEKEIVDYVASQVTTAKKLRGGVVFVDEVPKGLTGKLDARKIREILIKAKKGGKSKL
#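 Purified 10nM P. pyralis luciferase with 10uM D-luciferin and 10uM ATP in 50mM Tris acetate pH 7.5, 10mM Mg acetate, 0.01% Tween-20, 0.05% BSA. qHTS titration; luminescence read by CCD imager.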
# NIH3T3 tox: NIH 3T3 cell cytotoxicity | Potency, µM (top dose mostly 96.7 µM), inactives show top-dose activity change, negative = cytotoxicity, actives largely listed as inhibitors | NIH 3T3 viability, CellTiter-Glo ATP luminescence, 48-72 h | hit rate 4.3% among 94,000; note: % is set by controls: 0 for no effect and ±100 for the full control effect; nearly all actives have a fitted effect of over 55% in size
#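 Viability of NIH 3T3 cells after 48 or 72 hr compound treatment at 37 °C was assessed by CellTiter-Glo, with luminescence imaged following a 10 min room-temperature step.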
# NPR1 antag: blocks ANP-stimulated signaling of human Npr1 receptor; P16066; HEK293 hNpr1 GloSensor cGMP, ANP-stimulated luminescence; Potency, µM (highest dose often 46.3 µM), for the others: at the highest dose activity change, negative = inhibition, usual class: inhibitors; hit rate 1.6% among 76,000; calls by dose curve; note: % is set by controls: 0 for no effect and ±100 for the full control effect; nearly all actives have a fitted effect of over 60% in size
#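 HEK293 cells stably expressing human Npr1 and cGMP GloSensor pGS-40F, loaded 2 h with 2% GloSensor reagent, given compound 30 min at room temperature. Luminescence read before and 20 min after 0.1 nM hNppA.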
# NPR1 antag cnf: confirmation of human Npr1 natriuretic peptide receptor antagonists; shares compounds with NPR1 antag; HEK293 hNpr1 cGMP GloSensor luminescence, ANP-stimulated; Potency, µM (titrated, usually from 57.6 µM), for inactives: at the top dose activity change, negative = inhibition, most hits filed as inhibitors; hit rate 76% among 1,400; AID 1347044; calls by dose curve; note: nearly all actives have a fitted effect of over 70% in size
# Npr2 selectivity: antagonizes human Npr2, subtype selectivity check | Potency, µM (doses to about 57.6 µM), inactives show at the highest dose activity change, negative = inhibition, usual class: inhibitors | shares compounds with NPR1 antag | AID 1347046 | HEK293 hNpr2 GloSensor cGMP luminescence, CNP-stimulated | hit rate 67% among 1,400; calls by dose curve; note: nearly all actives have a fitted effect of over 70% in size
# FLuc inh counter: FLuc enzyme inhibition, Npr1 counter-screen; shares compounds with NPR1 antag; purified FLuc enzyme, luminescence, Km substrate; Potency, µM (top dose mostly 57.6 µM), inactives show at the highest dose activity change, negative = inhibition, hits mostly inhibitors; hit rate 0.7% among 1,400; note: 0% is about no effect
# GloSensor cGMP: control cell line activity, Npr1 antagonist counter-screen | shares compounds with NPR1 antag | HEK293 GloSensor cGMP, SNP-stimulated, luminescence | Potency, µM (titrated, usually from 57.6 µM), for inactives: at the highest dose activity change, negative = inhibition, usual class: inhibitors | hit rate 69% among 1,400 | AID 1347051; calls by dose curve; note: % is set by controls: 0 for no effect and ±100 for the full control effect; nearly all actives have a fitted effect of over 70% in size
# An asterisk follows results filed as active; i = inactive; ? = inconclusive; . = no result shown; ! = not active in a repeat; [ ] = another dose, or the depositor's remark. Unless noted, calls come from the whole dose curve; as a rule, active = well fitted curve in the direction sought with a large enough effect; inconclusive = small, poorly fitted or top-dose-only effect, or another doubt; inactive = no such curve, though single readings can be large; an effect the other way counts as inactive or inconclusive. Potency is the fitted concentration of half-maximal effect.
SMILES,HEK cytotox,FLuc inh,NIH3T3 tox,NPR1 antag,NPR1 antag cnf,Npr2 selectivity,FLuc inh counter,GloSensor cGMP
Cc1ccc(NC(=O)C2CCN(c3cc(C(F)(F)F)ncn3)CC2)cc1,?,i,?,8.91µM*,13.7µM*,15.3µM*,0.4%,12.2µM*
O=C(NCc1ccccc1)c1cc2n(n1)CC(c1ccc(Cl)cc1)OC2 (stereo not drawn),?,i,?,?,.,.,.,.
CCc1ccc(N2CC(c3noc(-c4ccc(OC)cc4OC)n3)CC2=O)cc1 (stereo not drawn),?,i,?,-23.3%,.,.,.,.
OC(c1cccc(C(F)(F)F)c1)c1nc(Nc2ccc3c(c2)OCO3)n[nH]1 (stereo not drawn),?,i,?,?,?,?,-13.7%[86.2 µM],?
COc1ccc(Nc2cnc3ccc(-c4ccccc4OC)nn23)cc1OC,?,i,?,28.2µM*,25µM*,25µM*,?,22.2µM*
COc1cccc(C(=O)Nc2cc(C3CC3)nn2C)c1,-4.0%[172 µM],.,-24.3%[138 µM],.,.,.,.,.
O=c1[nH]c(C2CCN(Cc3ccc(-c4cccnc4)cc3)CC2)nc2ccc(F)cc12,?,i,5.62µM*!,?,19.3µM*,19.3µM*,-0.4%,17.2µM*
COc1ccc(C2(C(=O)N3CCC[C@H]3c3nc(-c4ccccc4Cl)no3)CC2)cc1,?,i,?,10µM*,21.7µM*,21.7µM*,0.0%,24.3µM*
Clc1cccc(CN2CC[C@H](c3nc4ccccc4[nH]3)C2)c1,20µM*,i,?,25.1µM*,39.6µM*,?,-1.8%[86.2 µM],?
COc1ccc(-c2cc(N3CCN(C(=O)c4ccc(OC)cc4OC)CC3)n[nH]2)cc1,?,i,?,?,27.3µM*,21.7µM*,-1.4%,21.7µM*
COCCNC(=O)c1ccc(CC2CCN(C(=O)c3n[nH]c(=O)c4ccccc34)CC2)cc1,?,.,-17.1%,.,.,.,.,.
COc1ccc(-c2ccc3c(n2)CN(Cc2ccccc2C)C(=O)CO3)cc1OC,?,i,?,-13.2%[70.6 µM],.,.,.,.
Cn1cc(-c2cnc3[nH]cc(CC(=O)Nc4ccc(C(F)(F)F)cc4)c3c2)cn1,?,i,?,?,?,?,-0.9%[86.2 µM],?
COc1ccc(-c2cc(N3CCCN(C(=O)c4ccc(F)c(Cl)c4)CC3)n[nH]2)cc1,?,i,?,?,17.2µM*,13.7µM*,-0.8%,5.7%
COc1ccc(C(=O)Nc2ccc(-c3noc([C@@H]4CCCN4CCCc4ccccc4)n3)cn2)cc1,15.8µM*,i,?,12.6µM*,17.2µM*,19.3µM*,-24.1%,13.7µM*
C=CCN(C)C(=O)[C@@H]1Cc2c[nH]c3cccc(c23)[C@H](CC(C)C)N1,?,i,?,-11.2%[70.6 µM],.,.,.,.
CC(C)c1noc(CC2CCN(C(=O)c3ccc4c(c3)OCO4)CC2)n1,?,i,?,-13.5%,.,.,.,.
Cc1ccccc1C(=O)N1CCN(c2cc(-c3cccs3)[nH]n2)CC1,?,i,?,-3.7%,.,.,.,.
COc1ccc(Nc2n[nH]c(C(O)c3cccc(C(F)(F)F)c3)n2)cc1OC (stereo not drawn),?,i,-21.6%[138 µM],-24.3%[70.6 µM],.,.,.,.
COC[C@@H]1[C@H](C(=O)NCCc2nc3ccccc3n2C)CCCN1C,-32.0%,.,-9.2%,.,.,.,.,.
O=C1CC2(CCN(C(=O)c3ccc(Cl)cc3)CC2)Oc2ccccc2N1,?,.,-22.1%,.,17.2µM*,19.3µM*,4.3%,12.2µM*
